Compound activity: PubChem, several laboratories
Hits are enriched below; roughly 1.2% of the tested compounds scored in any of these assays.
PG9 Ab binder: binds the HIV-1 gp120 antibody PG9; TR-FRET gp120-PG9 antibody binding; inhibition, % at 6.7 µM; 360,000 tested, 0.43% active; in the data active = inhibition above about 8.5%
PKA-R1A activ: activates the PKA-R1A holoenzyme complex; P00514+P68181; PKA-R1A dissociation, Cy5-IP20 fluorescence polarization; scaled: DMSO 0%, 113 µM cGMP 100%; activation, % at 11.4 µM; 340,000 tested, 0.083% active;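 active = percent activation above the mean of all tested compounds plus 3 SD, cut at about 19% in these data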;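 note: higher means more PKAc released from R1A so a rise in polarization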
PKA-R2B activ: PKA-R2B complex activation. PKA-R2B holoenzyme dissociation, Cy5-IP20 fluorescence polarization; R2B truncated from residue 108, S112A mutant; 0% DMSO only, 100% 113 µM cGMP. activation, % at 11.4 µM. 340,000 tested, 0.079% active;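 active = activation above a cutoff set at the mean over all compounds plus 3 SD, cut at about 18% in these data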;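 note: higher means more holoenzyme dissociation and a rise in polarization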
NR1D1 modulator: modulators of human Rev-erb alpha DNA binding | P20393 | Rev-erbα–FITC-DNA binding, fluorescence polarization, 90 min | activity, % at 10 µM | 370,000 tested, 0.79% active;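 active = activity above about 14%, limit read from the data; passing the limit was not always enough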;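 note: 0% = DMSO wells with 35 nM protein and 100% = DMSO wells with 750 nM protein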
Target sequence (P20393 whole entry, looked up): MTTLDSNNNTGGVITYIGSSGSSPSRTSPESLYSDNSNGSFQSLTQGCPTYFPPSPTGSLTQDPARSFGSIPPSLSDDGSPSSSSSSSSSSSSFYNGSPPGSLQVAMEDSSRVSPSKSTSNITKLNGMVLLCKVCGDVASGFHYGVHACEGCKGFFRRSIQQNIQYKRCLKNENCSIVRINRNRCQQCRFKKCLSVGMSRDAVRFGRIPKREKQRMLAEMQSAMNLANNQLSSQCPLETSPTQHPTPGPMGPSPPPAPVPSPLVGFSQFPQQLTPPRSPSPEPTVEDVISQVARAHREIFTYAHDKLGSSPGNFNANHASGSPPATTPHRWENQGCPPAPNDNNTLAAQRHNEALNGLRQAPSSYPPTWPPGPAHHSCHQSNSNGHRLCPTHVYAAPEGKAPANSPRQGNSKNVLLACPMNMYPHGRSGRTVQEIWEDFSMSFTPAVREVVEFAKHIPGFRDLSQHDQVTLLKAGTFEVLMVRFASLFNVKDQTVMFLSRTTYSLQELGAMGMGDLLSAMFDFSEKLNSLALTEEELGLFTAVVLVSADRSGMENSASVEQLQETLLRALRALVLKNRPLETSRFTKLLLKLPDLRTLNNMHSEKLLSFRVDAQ
Rev-erbA confirm: confirmation of modulators of human Rev-erb alpha DNA binding; shares compounds with NR1D1 modulator; Rev-erb alpha FITC-DNA binding, fluorescence polarization, 90 min; activation, % at 25 µM; 3,000 tested, 61% active;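 active = activation at or above a set limit, or at least 3 SD above the negative control mean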;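 note: 0% = 35 nM protein with DMSO and 100% = 750 nM protein high control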
RORg counter: RORgamma DNA-binding activity, dose-response counter-screen | shares compounds with NR1D1 modulator | purified RORgamma protein-FITC-DNA binding, fluorescence polarization | IC50, µM | 910 tested, 8% active | AID 1259320;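 active = Compounds whose fitted half-maximal concentration for disrupting protein-DNA binding is below 10 micromolar; the record names Rev-erb in its text, so the target is in doubt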
* = called active by the depositor; nt = not tested or not shown.

SMILES	PG9 Ab binder	PKA-R1A activ	PKA-R2B activ	NR1D1 modulator	Rev-erbA confirm	others
COc1cc(C=O)c(Br)cc1OCc1ccc(C)cc1	1	-7	3	18*	7
COc1ccc(CNC(=O)C(C#N)c2nc3ccccc3nc2N2CCN(C)CC2)cc1 (stereo not given)	-1	0	-9	-1	nt
COC(=O)c1sccc1NC(=O)C12CC3CC(CC(C3)C1)C2	0	-4	-11	25*	22*
CN1C2CC(OC(=O)[C@H](CO)c3ccccc3)C[C@H]1[C@H]1OC21 (stereo not given in full)	nt	nt	nt	-8	nt
CCC(=O)Oc1ccc2c(=O)c(-c3ccc4ccccc4n3)c(CC)oc2c1C	-1	9	5	11	nt
CN1C(=O)c2cc(NC(=O)Nc3ccccc3F)ccc2OC[C@H]2O[C@@H](CC(=O)NCc3ccc(-c4ccccc4)cc3)CC[C@@H]21	nt	nt	nt	107*	70*	RORg counter=>40
CN(CCO)c1ccc2c(c1)Oc1ccccc1CN(Cc1cn(Cc3ccc(C(F)(F)F)cc3)nn1)S2(=O)=O	nt	nt	nt	-3	nt
Cc1onc(-c2ccc(Cl)cc2)c1-c1ccn(S(=O)(=O)c2ccccc2)n1	nt	nt	nt	1	nt
COc1ccc(-c2noc(CN(C)C(=O)c3ccc4c(c3)OCO4)n2)cc1OC	-2	14	0	-2	nt
N#Cc1c(N2CCOCC2)nsc1-c1ccc(C(F)(F)F)cc1	5	nt	nt	22*	16
CCOC(=O)N1CCN(C(=O)C[C@@H]2C(=O)N3CCCC4=C3[C@@]2(C(=O)OC)CCCC4)CC1	nt	nt	nt	0	nt
O=C(Nc1ccccc1N1CCOCC1)C1(c2ccc(Cl)cc2)CCC1	-1	3	-7	20*	9
Cc1ccn2c(NC3CCCCC3)c(-c3ccc(SC4CCCCC4)cc3)nc2c1	4	nt	nt	33*	15*
C/C(N)=C(/C#N)C(=O)CSc1cc(C)c2cc(C)cc(C)c2n1	2	-10	-8	50*	27*
O=C(CCCn1c(=S)[nH]c2ccccc2c1=O)N1CCN(c2cccc(Cl)c2)CC1	3	-1	-11	26*	57*
Cc1ccc(Cl)cc1NC(=O)Cn1cc(C(F)(F)F)cc(Cl)c1=O	-2	-4	-7	4	nt
COC(=O)c1ccc2nc(C3CCCCC3)c(Cc3ccccc3C(F)(F)F)n2c1	-3	nt	nt	18*	12*
O=C1C(=O)N(CCN2CCOCC2)C(c2ccncc2)/C1=C(/O)c1ccc2c(c1)OCO2 (stereo not given)	0	-3	-15	-8	nt
O=C(Nc1ccncc1)c1cc(-c2ccccn2)nc2ccccc12	0	0	-3	3	nt
O=C(COC(=O)c1cc(-c2cccnc2)nc2ccccc12)Nc1ccc(F)cc1F	-5	-8	-2	6	nt
CN1/C(=C/C(=S)NC(=O)C2(C)CC2(Cl)Cl)C(C)(C)c2ccccc21 (stereo not given)	0	-5	-10	23*	-2
CN1C(=O)c2cc(NC(=O)Nc3ccccc3)ccc2OC[C@H]2O[C@@H](CC(=O)NCc3ccc(-c4ccccc4)cc3)CC[C@@H]21	nt	nt	nt	21	nt
CC[C@H](CCC(=O)N(c1ccccc1)c1ccccc1)c1ccc(C)cc1	nt	nt	nt	5	nt
COc1ccc(OC)c(C(=O)COC(=O)c2[nH]c(C)c(C(C)=O)c2C)c1	8	-5	-1	16*	10
COC(=O)[C@]12C[C@H](CC(=O)N3CCCCC3)C(=O)N(CCc3ccc(OC)c(OC)c3)C1=C[C@H](C(C)C)O[C@@H]2C1CC1	nt	nt	nt	2	nt
SMILES	PG9 Ab binder	PKA-R1A activ	PKA-R2B activ	NR1D1 modulator	Rev-erbA confirm	others
COc1ccc2cc(/C=N/NC(=O)c3ccc(CN(c4ccc(C)c(C)c4)S(C)(=O)=O)cc3)c(Cl)nc2c1	-1	6	-14	-1	nt
CCCC1CCC2(CCC(=O)N2CCC#N)CC1 (stereo not given)	nt	nt	nt	0	nt
COc1ccc(CNCC#Cc2ccc(C)cc2)c(OC)c1	nt	nt	nt	-1	nt
N#Cc1ccc(C#Cc2ccc3oc4ccccc4c(=O)c3c2)cc1	-1	-7	2	16*	17
COc1ccc(-c2cc(C(=O)OCC(=O)Nc3cc(C)on3)c3ccccc3n2)cc1OC	-1	-3	3	21*	-4
COc1ccc(C(=O)Nc2ccc(C(=O)Nc3cccnc3)cc2)cc1	1	-8	4	26*	24*
CCc1nc2oc3ccccc3c(=O)c2cc1C(=O)OC	-2	-1	-8	-1	nt
COc1ccc2c(c1)CNC2CS(=O)(=O)NC1CCCC1 (stereo not given)	nt	nt	nt	0	nt
COc1cc(NC(=O)C(OC(=O)CNC(=O)c2ccccc2)c2ccccc2)cc(C(F)(F)F)c1 (stereo not given)	nt	nt	nt	7	nt
Cc1nc(N2CCN(S(=O)(=O)c3ccccc3)CC2)c2cc(-c3ccccc3)sc2n1	0	-3	-4	44*	28*
Cc1cc(N2CCN(c3ncccn3)CC2)nc2c(C)cccc12	-2	-12	-5	35*	6
O=C(CSc1nc2ccsc2c(=O)n1Cc1ccccc1)NCc1ccco1	16*	-12	1	17*	5
CCN(CC)C(=O)CC[C@H]1CC[C@]2(CCCN(Cc3cccs3)C2)O1	nt	nt	nt	1	nt
CCc1cc2cc(C)ccc2nc1SCC(=O)NNC(=O)c1ccco1	1	-5	-4	-1	nt
CCCOc1cccc(-c2nnc(NC(=O)c3ccco3)s2)c1	1	1	3	23*	5
Cc1cc(NC(=O)c2ccc(NS(=O)(=O)c3ccccc3F)cc2)no1	nt	nt	nt	-4	nt
N#Cc1c(Cl)cccc1N1CCSCC1	-2	nt	nt	-3	nt
COc1ccc(NC(=O)c2ccc(NC(=O)c3cccnc3)cc2)cc1	-1	-8	2	-2	nt
COc1ccc(-n2c3c(cc(C(=O)NCC(=O)c4ccccc4)c2=O)C(=O)CC(C)(C)C3)cc1	0	-13	-11	19*	8
COc1ccc(OC)c(NC(=O)C2CCN(c3cc(-c4ccccc4)nc4ncnn34)CC2)c1	-2	6	5	35*	17
Fc1ccc(-c2nc3ccccc3c3nc4ccccc4n23)cc1	1	-2	-6	26*	19*
CC(=O)c1cccc(NC(=O)c2csc(-n3nc(C)cc3C(F)(F)F)n2)c1	-1	9	8	78*	70*	RORg counter=>40
O=C(Nc1ccnn1C1CCN(Cc2ccn[nH]2)CC1)c1ccccc1	-1	7	4	16*	-5
O=C(NCc1ccc(F)cc1)C1CCCN(c2nc3ccsc3c(=O)s2)C1 (stereo not given)	1	5	7	20*	17
O[C@H](COc1ccc(Cl)cc1)CN1CCC(C(O)(c2ccccc2)c2ccccc2)CC1	nt	nt	nt	0	nt
CCn1c(SCC(=O)Nc2cc(C)on2)nc2sc(C)c(C)c2c1=O	7	nt	nt	27*	35*	RORg counter=>40
